# 12-LOX inh = Primary qHTS assay for inhibitors of human arachidonate 12S-lipoxygenase (ALOX12): Round 2 | purified 12hLO, xylenol orange hydroperoxide absorbance | Potency, µM (titrated, usually from 108 µM), inactives show top-dose activity change, negative = inhibition, usual class: inhibitors | 1.1% of 580,000 active | AID 1671190, 2021; also: % is scaled to controls: 0 for no effect and ±100 for the full control effect
#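 Hydroperoxide product was detected by ferrous iron/xylenol orange as the 573 to 405 nm absorbance ratio. Arachidonic acid at 40 uM (final) was turned over for 30 min at room temperature by 150 nM human 12hLO, pH 7.0 Hepes buffer, after 15 min compound preincubation.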
# G9a block = qHTS Assay for Inhibitors of Histone Lysine Methyltransferase G9a; G9a H3K9 monomethylation, AlphaScreen, 2 h; 8.8% of 350,000 active; Potency, µM (titrated, usually from 102 µM), inactives show top-dose activity, negative = inhibition, most hits filed as inhibitors; Histone-lysine N-methyltransferase EHMT2 (Homo sapiens), Q96KQ7; AID 504332, 2011; also: % is scaled to controls: 0 for no effect and ±100 for the full control effect; nearly all actives have a fitted effect of over 75% in size
# Target sequence (Q96KQ7 913-1193 limits assumed): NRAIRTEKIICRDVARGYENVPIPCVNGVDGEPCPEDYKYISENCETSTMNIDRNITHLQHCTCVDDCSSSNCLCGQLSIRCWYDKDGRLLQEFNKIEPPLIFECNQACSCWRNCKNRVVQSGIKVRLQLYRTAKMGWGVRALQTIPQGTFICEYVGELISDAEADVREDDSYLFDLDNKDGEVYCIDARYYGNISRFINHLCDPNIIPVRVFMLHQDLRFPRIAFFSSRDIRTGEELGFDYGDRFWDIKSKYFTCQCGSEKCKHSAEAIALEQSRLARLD
#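 G9a (20 nM) was preincubated 15 min with compound, then reacted 2 h at room temperature with 500 nM biotin-H3K9 peptide and 20 µM SAM. Monomethyl-H3K9 detected by AlphaScreen using anti-H3K9me1 antibody.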
# HP1b binding inh = HTS for Inhibitors of HP1-beta Chromodomain Interactions with Methylated Histone Tails | Chromobox protein homolog 1 (Homo sapiens), P83916 | Potency, µM (series often up to 114 µM), inactives show at the top dose activity change, negative = inhibition, most hits filed as inhibitors | 0.56% of 390,000 active | AlphaScreen HP1-beta / biotin-H3K9me3 peptide binding; also: nearly all actives have a fitted effect of over 70% in size
# Target sequence (P83916 whole entry, looked up): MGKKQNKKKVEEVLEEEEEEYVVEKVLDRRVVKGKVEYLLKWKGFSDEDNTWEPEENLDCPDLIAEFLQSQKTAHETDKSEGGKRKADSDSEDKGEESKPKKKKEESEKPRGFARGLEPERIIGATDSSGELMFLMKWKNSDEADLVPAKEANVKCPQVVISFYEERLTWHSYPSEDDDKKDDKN
#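 Compound inhibition of the preformed complex between 50 nM HP1-beta and 50 nM biotinylated H3K9me3 peptide was read by AlphaScreen. Buffer was PBS pH 7.4 with 0.01% Tween-20. Incubations ran 30 min at room temperature, with 10 ug/mL donor/acceptor beads.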
# PLK1 PBD block = qHTS for Inhibitors of PLK1-PDB (polo-like kinase 1 - polo-box domain): Primary Screen. Plk1 PBD binding of FITC phosphopeptide, fluorescence polarization. Potency, µM, for the others: max response, negative = inhibition, most hits filed as inhibitors. 2.8% of 360,000 active. AID 720504, 2013; also: series mostly up to about 57 µM; % is scaled to controls: 0 for no effect and ±100 for the full control effect; nearly all actives have a fitted effect of over 65% in size
# JMJD2A Tudor = qHTS Assay for Inhibitors of JMJD2A-Tudor Domain. Lysine-specific demethylase 4A (Homo sapiens), O75164. AlphaScreen JMJD2A-Tudor / H3K4me3 peptide binding. Potency, µM (doses to about 114 µM), inactives show top-dose activity change, negative = inhibition, hits mostly inhibitors. 4.4% of 390,000 active. AID 504339, 2011; also: % is scaled to controls: 0 for no effect and ±100 for the full control effect; nearly all actives have a fitted effect of over 50% in size
# BAZ2B block = qHTS Assay for Inhibitors of BAZ2B. Bromodomain adjacent to zinc finger domain protein 2B (Homo sapiens), Q9UIF8. AlphaScreen BAZ2B-H3K14Ac peptide displacement. Potency, µM (titrated, usually from 114 µM), for inactives: top-dose activity change, negative = inhibition, hits mostly inhibitors. 4.4% of 360,000 active; also: % is scaled to controls: 0 for no effect and ±100 for the full control effect; nearly all actives have a fitted effect of over 60% in size
#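 Protein-peptide AlphaScreen: BAZ2B 50 nM, b-H3K14Ac 50 nM, 1x PBS pH 7.4 + 0.01% Tween-20. Preincubation 30 min RT; cpd 30 min RT (top 110 uM); beads 20 min RT, light-protected.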
# * = called active by the depositor; i = inactive; ? = inconclusive; / = no result shown; ! = not active in a repeat; [ ] = remark or other dose. Rows were chosen to be rich in hits. Some 9% of all compounds tested hit in one or more screens of this group. Calls follow the shape of the dose curve; as a rule, active = well fitted curve in the direction sought with a large enough effect; inconclusive = small, poorly fitted or top-dose-only effect, or another doubt; inactive = no such curve, though single readings can be large; an effect the other way counts as inactive or inconclusive. Potency is read from the fitted curve at half-maximal effect.
SMILES,12-LOX inh,G9a block,HP1b binding inh,PLK1 PBD block,JMJD2A Tudor,BAZ2B block
COc1ccc(CCNC(=O)c2cc(S(=O)(=O)N3CCCCC3)ccc2Cl)cc1,3%,13%[0.501 µM],32%,4%,-19%,-3%
O=C(O)c1cccc(CN2C(=O)S/C(=C/c3cccc([N+](=O)[O-])c3)C2=O)c1,?,?,-17%,?,2%[11.4 µM],-33%
N#CCCSc1ccccc1NC(=O)c1cc(=O)c2ccccc2o1,?,20µM*,16%,-25%,-21%,-18%
CCCC(=O)Nc1sc(Cc2ccccc2)c(C)c1C(N)=O,?,3.5µM*,?,5.3µM*,-23%,-26%
C=CCN(CC=C)Cc1c(O)ccc2c1oc(=O)c1ccccc12,?,/,?,-16%,8.9µM*,/
Cc1cc(C(=O)CSc2n[nH]c(N)n2)c(C)n1-c1cccc(F)c1,-9%,?,-19%,-7%,?,50µM*
Cc1ccc(/C=C(/C#N)c2nc3ccccc3[nH]2)o1,-67%,/,/,/,/,/
Cc1ccccc1OCc1nc2ccccc2c(=O)n1/N=C/c1ccco1,10%,?,4%,7%,-11%,-30%
COC(=O)[C@@H](C)NC(=O)[C@H]1CN(C(C)=O)CCN1C(=O)C1CCCCC1,1%[176 µM],/,/,/,/,/
COc1ccc(S(=O)(=O)NCCN2CCOCC2)c2ccccc12,?,28µM*,14%,0%,-24%,-28%
CC(C)(C)c1ccc(OCc2ccc(C(=O)NN)o2)cc1,192%,44%[59 µM],33%,-7%,-25%,-13%
O=C1c2oc3ccc(F)cc3c(=O)c2C(c2ccncc2)N1CCN1CCOCC1 (stereo not drawn),/,50µM*,/,/,/,4%
COc1cc(/C=C2\C(=N)N3N=CSC3=NC2=O)ccc1OS(=O)(=O)c1ccccc1,-5%,?,23%,?,-24%,1%
CCOC(=O)c1c(NC(=O)c2ccc(C)cc2)sc2c1CC(C)(C)OC2,-17%,16%[12.7 µM],26%,24µM*,51%,59%
O=C(NCCN1CCOCC1)c1c(O)nc2sccn2c1=O,?,?,4%,-3%,32µM*,-28%
O=C(COc1ccccc1Br)NCCc1nc2ccccc2[nH]1,9%,2%[59 µM],39%,-6%,-22%,10%
CCCc1ccc2oc(C(=O)N(Cc3ccncc3)CC3CCCO3)c(C)c2c1 (stereo not drawn),-21%,-10%,26%,-4%,-20%,-29%
NC(=O)c1ccc(N2CCCCC2)c(N2C(=O)C3CC=CCC3C2=O)c1 (stereo not drawn),0%,1%[12.7 µM],22%,-2%,-5%,50µM*
CN(CC(=O)C(C(N)=O)c1ccccc1)c1ccccc1 (stereo not drawn),?,/,/,-6%,/,/
CCN1C(=NCC(C)C)N[C@@H](c2cccc(F)c2)C(C(=O)OC)=C1C,?,40µM*!,46%,-3%,?,?
CCCCCCNC(=O)N[C@H](C(=O)NCCC[C@H]1CN2C(=NC[C@H]2C)N1CCC(c1ccccc1)c1ccccc1)C(C)O (stereo partly drawn),/,?,/,/,/,20µM*
Cc1cccc(CN2CCN(c3nc4nonc4nc3NC3CC3)CC2=O)c1,0%,-1%,25%,-15%,-5%,-11%
O=C1C(Cl)=C(Nc2ccc(O)cc2)C(=O)c2ccccc21,0%,11µM*,?,-9%,?,?
O=C(CCn1c2c(c3ccccc31)CCCC2)NNC(=O)c1ccc([N+](=O)[O-])cc1,-16%,16µM*,-5%,-1%,-32%,-36%
O=[N+]([O-])c1cc(Cl)cc(/C=N\Nc2ccccn2)c1O,0%,?,10µM*,3.4µM*,10µM*,4.5µM*
SMILES,12-LOX inh,G9a block,HP1b binding inh,PLK1 PBD block,JMJD2A Tudor,BAZ2B block
NCc1ccc(Oc2ccc(C(F)(F)F)cc2)cc1,29%,/,/,/,/,/
CC1=C(C)CC(C(=O)Nc2ccc(C(=O)N3CCOCC3)cc2)C(C(=O)O)C1 (stereo not drawn),-2%,/,-12%,21µM*,-37%,-8%
Nc1ccc2ccccc2c1N=Nc1ccccc1,-19%,/,13µM*,-4%,13µM*,/
CC1=Nc2ccccc2N=C(NC(=O)/C=C/C(=O)O)C1c1ccccc1 (stereo not drawn),-20%,11µM*,44%,-4%,-16%,-27%
COc1cc(SC)ccc1C(=O)Nc1ccc2c(c1)OCCO2,2%,50µM*,3%,3%,-14%,-22%
COC(=O)c1c(-c2ccccc2)csc1NC1=NS(=O)(=O)c2ccccc21,?,?,16%,1%,-13%,-2%
CC(=O)C1=C(O)C(=O)N(c2ccc(C)cc2)C1c1ccc([N+](=O)[O-])cc1 (stereo not drawn),?,-16%[59 µM],?,27µM*,?,?
Cn1c(=O)c2cc(C(=O)NC3CCCCCC3)sc2c2ccccc21,?,?,25%,/,?,/
C=CC(C)(C)c1c(O)c(CC=C(C)C)c(O)c2c(=O)c3ccc(O)c(O)c3oc12,/,/,-15%,7%,50µM*,/
c1ccc(N2CCN(c3nc(-c4ccccn4)nc4ccccc34)CC2)cc1,-2%,?,?,11µM*,?,1.8µM*
O=C(OCc1ccc([N+](=O)[O-])cc1)c1cc(S(=O)(=O)N2CCCCC2)ccc1N1CCOCC1,-25%,?,3%,0%,-28%,-29%
Cn1cccc1Cc1nnc(SCC(=O)Nc2ccccc2F)n1-c1ccc(F)cc1,212%,45µM*,18%,-6%,-29%,?
O=C(CNc1cccc2ccccc12)N/N=C/c1ccccn1,41%,?,-6%,-8%,-33%,-18%
COc1ccc(NC(=O)c2nc(C)n(-c3ccc(F)cc3)n2)c(OC)c1,13%,/,/,/,/,/
CCOc1ccc(NC(=S)NCC(c2cccnc2)N2CCOCC2)cc1 (stereo not drawn),-13%,-28%,6%,27µM*,-10%,2%
Cc1cc(C(F)F)n2nc(C(=O)Nc3ccc(S(=O)(=O)N4CCCCCC4)cc3)nc2n1,274%,/,34%,-4%,-14%,/

# Compound activity deposited in PubChem by National Center for Advancing Translational Sciences (NCATS).
